47 sequences from PMC7819943, “Rice protein-binding microarrays: a tool to detect cis-acting elements near promoter regions in rice” can be followed below.

Over roughly 35,000 sequences, “fluorescence intensity (a.u.)” has its median near 10,000; the highest 2% begin near 52,000. Shown is part of a subset that was picked to be rich in the highest values.

The experiment deals with T1, OsWOX13 (Oryza sativa, UniProt Q5QMM3 1-267).
T1 sequence: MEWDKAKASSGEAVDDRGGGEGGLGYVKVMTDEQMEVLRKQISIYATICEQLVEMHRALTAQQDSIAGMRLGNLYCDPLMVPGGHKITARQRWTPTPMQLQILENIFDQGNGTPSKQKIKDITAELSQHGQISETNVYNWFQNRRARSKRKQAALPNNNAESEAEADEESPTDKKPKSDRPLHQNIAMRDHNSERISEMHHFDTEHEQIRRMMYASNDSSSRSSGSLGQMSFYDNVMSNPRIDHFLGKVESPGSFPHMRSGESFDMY
Kind of experiment: protein-binding microarray (RPBM); PBS, 2% BSA, 51.3 ng/ul salmon testes DNA, 50 uM zinc acetate, 200 nM TF, 25 C, 1 h; high values mean tight binding. The settings on record: protein: recombinant; tags: N-terminal polyhistidine and DsRed monomer fusion (pET32a); label: CyDye5-dUTP incorporated in the synthesized complementary strand; 3' TTTTT single-stranded linker to array surface; dsDNA, one strand shown. The gist of the method: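 Binding signal here means per-feature fluorescence intensity in arbitrary units. The values were read on an Axon 4000B scanner after a custom Agilent array, double-stranded by primer extension with Cy5-dUTP, was incubated with 200 nM protein at 25 °C for 1 h in PBS with 2% BSA, salmon testes DNA and 50 µM zinc acetate, then washed. The proteins were transcription factors with an N-terminal polyhistidine tag and DsRed, expressed in E. coli BL21-CodonPlus and purified on Ni–NTA.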
“ATTTAATAGTATTAAACGTAGATTACTGATAAAACCTATTCGGAGTCACCTAGTGCAG”: the binding signal is 4260 fluorescence intensity (a.u.). Regarding “GATTAATTAATTAATCTCAATGATGGTAAATACATTCCCACGGAGTCACCTAGTGCAG”, the binding signal was 63100 fluorescence intensity (a.u.).

With “CTTATTATAAAGATTTAATTATAACAAATATAATGGTATGCGGAGTCACCTAGTGCAG”, the binding signal is 4800 fluorescence intensity (a.u.). For “AGAGAATTGAATTAATCCGTGTGATATATCACTAAAATTCCGGAGTCACCTAGTGCAG”, the binding signal is 5900 fluorescence intensity (a.u.).

On to “CACCTGACTGATTGGATTGGTATCGATCCAAGCCTATCAGCGGAGTCACCTAGTGCAG”, for which the binding signal was 57100 fluorescence intensity (a.u.). As for “ATACTTAATTAATGATACGATAATTGAATTTATTCTCTCCCGGAGTCACCTAGTGCAG”, the binding signal is 49900 fluorescence intensity (a.u.). Take “TTGAATCAATGACTGATCATTGCCCAGACTGCTATTTTCCCGGAGTCACCTAGTGCAG”: the binding signal was 7090 fluorescence intensity (a.u.). On to “GCTTGACTAACATATTCTGTTGGATTGCTACCGCGCCATGCGGAGTCACCTAGTGCAG”, for which the binding signal is 7150 fluorescence intensity (a.u.).

Consider “TAGATACGAAAATTAATTGGAATTTTGGATTTGGATGGGACGGAGTCACCTAGTGCAG”, for which the binding signal is 24500 fluorescence intensity (a.u.).

“ACTTATATTCTTTAACTTATGATTGGAGGTATATACTATACGGAGTCACCTAGTGCAG”: the binding signal was 5760 fluorescence intensity (a.u.). Regarding “CTTAACTGTAACACTATTGCGTTGATTACTTCTACTTATTCGGAGTCACCTAGTGCAG”, the binding signal was 15200 fluorescence intensity (a.u.). Consider “ACTATATAATTAAAATAGATTTCACCCGTTGCAACGCACGCGGAGTCACCTAGTGCAG”, for which the binding signal is 13300 fluorescence intensity (a.u.).

As to “ATCAGCTGATTACCTCACTGCATCCGTATGATTCGACTTTCGGAGTCACCTAGTGCAG”, the binding signal was 7310 fluorescence intensity (a.u.). Turning to “CCGCACTCTATTATTGTATTGATTAGCTTGTGTCATTCGCCGGAGTCACCTAGTGCAG”, the binding signal was 20500 fluorescence intensity (a.u.). In the case of “GACTTGTAATTTGTAGCAGTGGTAAGAAATAAATCTGACCCGGAGTCACCTAGTGCAG”, the binding signal was 3900 fluorescence intensity (a.u.). Regarding “GATAACTGGATTCATCTGTCTCCTCAACGTGTGGTCTGTACGGAGTCACCTAGTGCAG”, the binding signal was 19900 fluorescence intensity (a.u.). The value for “GCACCGTTGATGAAATTGCCGTTAGAATTTCGATCATCCCCGGAGTCACCTAGTGCAG” was 4810 fluorescence intensity (a.u.); that for “ATGAAATCAAGGTTTTGCAAATTGAAATCCATGTTTTGGTCGGAGTCACCTAGTGCAG” was 8140 fluorescence intensity (a.u.). On to “GTTACTGTGATTTGTTTCACGAAGCCCCATGTTTTGAGCCCGGAGTCACCTAGTGCAG”, for which the binding signal is 11700 fluorescence intensity (a.u.). As for “ACTAATCTGATTGTGTCACTTGTGCGATTGATGGAGTTCACGGAGTCACCTAGTGCAG”, the figure is 23900 fluorescence intensity (a.u.); as for “TTTTGATTGAAGACACACCTATTGTCGCGAATACTGCTAACGGAGTCACCTAGTGCAG”, 40500 fluorescence intensity (a.u.).

As for “CCACGCCAATTAGCATCCCACGTTTCGCCTTTGATTGTGGCGGAGTCACCTAGTGCAG”, the binding signal was 10600 fluorescence intensity (a.u.). Consider “ATATTTAATTATTATTTTAATAAAACTAATTTGGTAATGTCGGAGTCACCTAGTGCAG”, for which the binding signal is 25700 fluorescence intensity (a.u.). “TATAATTTAAATTTAACTAAATTAATGGTATTACAGATGTCGGAGTCACCTAGTGCAG”: the binding signal is 58500 fluorescence intensity (a.u.). For “ATTAATAATGTATAATTTATTTTAGTGGTATTAATGTTGTCGGAGTCACCTAGTGCAG”, the binding signal is 22400 fluorescence intensity (a.u.). With “CTATAATTTGTAGATGATGTAGTATAATTATATTTAATCACGGAGTCACCTAGTGCAG”, the binding signal is 37300 fluorescence intensity (a.u.). As for “TCATTAATTAATTAATTACAGTGGTAGATGATGATGTAGTCGGAGTCACCTAGTGCAG”, the binding signal was 64000 fluorescence intensity (a.u.). For the sequence “TGTTACATATAATGAAATTAATTTGGTATTGTAGATGTTGCGGAGTCACCTAGTGCAG”, the binding signal was 13600 fluorescence intensity (a.u.). “CATTATAGATTAATACATTTTGGGATGGAGGGAGTACTCACGGAGTCACCTAGTGCAG”: the binding signal is 3200 fluorescence intensity (a.u.).

Regarding “GACAGGATTATCACCTATTTGTCAACAGTTCACCAGGAGCCGGAGTCACCTAGTGCAG”, the binding signal is 3360 fluorescence intensity (a.u.). Regarding “ATTTAACGTCATTTATAAACATATACTAGATACTAGTAATCGGAGTCACCTAGTGCAG”, the binding signal was 3890 fluorescence intensity (a.u.).

With “GTCAACTGGAAATTGAAATTCAGCCAAAATTAGTGATCAGCGGAGTCACCTAGTGCAG”, the binding signal is 4850 fluorescence intensity (a.u.). The value for “GTAGCAAATTTACAAATTTGCAGGGCTAGCTGTTGCGGTGCGGAGTCACCTAGTGCAG” was 11100 fluorescence intensity (a.u.).

In the case of “AAGCATCAATTCGTTGCCTGATTAGTACAACACTGTTGTGCGGAGTCACCTAGTGCAG”, the binding signal is 5420 fluorescence intensity (a.u.). Turning to “CTAATCCCAGATTGCTAGTGATTAGCACGTAGATACATAGCGGAGTCACCTAGTGCAG”, the binding signal was 21700 fluorescence intensity (a.u.). The value for “ATTTCTGATTGGTGAGATGGGTGATTCGGTAGGCCATTGGCGGAGTCACCTAGTGCAG” was 40100 fluorescence intensity (a.u.).

With “ATATAAATATTAGTAATCAATTGAGGGAACATTTGATTTGCGGAGTCACCTAGTGCAG”, the binding signal is 11300 fluorescence intensity (a.u.). In the case of “GTTTGATTGTTTTCTAGTGTACTACACTTCCCTAGAACGTCGGAGTCACCTAGTGCAG”, the binding signal was 55000 fluorescence intensity (a.u.). Consider “CTAATTAGTTTTGGTTAGTACTTATAATTTTGTCCTAATGCGGAGTCACCTAGTGCAG”, for which the binding signal is 15700 fluorescence intensity (a.u.). In the case of “TGTTTGCGATTGATTTGTACTACACAGTGGGTGCTTCTCCCGGAGTCACCTAGTGCAG”, the binding signal was 35300 fluorescence intensity (a.u.).

For the sequence “CGGTAGTGATTGATTCGGATGATTTCACCAGTAGGATTGGCGGAGTCACCTAGTGCAG”, the binding signal is 65300 fluorescence intensity (a.u.).

“CAATAATTGAGTGATTTGGCCCAGTCCAGGAACTAGTAAGCGGAGTCACCTAGTGCAG”: the binding signal is 56100 fluorescence intensity (a.u.). Regarding “AGAGGGTGGGGACATGGGGATTGATTTCACCTGTAGGATTCGGAGTCACCTAGTGCAG”, the binding signal is 3430 fluorescence intensity (a.u.). The value for “TCCAGTCCAATCAGCCCACCATAATTTGGGCCGGAATAAGCGGAGTCACCTAGTGCAG” was 17600 fluorescence intensity (a.u.); that for “CAACTTGATTAGTAGTAGTACTAGTTTGATTTTGTCCTGGCGGAGTCACCTAGTGCAG” was 54200 fluorescence intensity (a.u.). “CATTTACTAATTTGTTTGCTTGATTGTCCTGGCGAAATTGCGGAGTCACCTAGTGCAG”: the binding signal is 40000 fluorescence intensity (a.u.). For “GCCCTTGATTTCTGACTAGATTTGTGTTATTCTACTTACACGGAGTCACCTAGTGCAG”, the binding signal is 27200 fluorescence intensity (a.u.).
